# Measured values published in PubChem BioAssay AID624305 (National Center for Advancing Translational Sciences (NCATS), 2012).
# Records with an inconclusive call do not appear. Values without a mark were called inactive. Activity calls are given as the source filed them. Calls follow the shape of the dose curve; as a rule, active = well fitted activation curve with a large enough effect; inconclusive = small, poorly fitted or top-dose-only effect; inactive = no such curve, though single readings can be large or run the other way.
# Test: qHTS assay for re-activators of p53 using a Luc reporter: Hit Validation; also: nearly all actives have a fitted effect of over 75% in size; as to activation: 0% is about no effect
# Conditions: p53-responsive luciferase reporter cells, luminescence, H1299 line expressing heat-sensitive Ala138Val p53; series mostly up to 46.1 µM; activation: at the top concentration
# Description: The p53 tumor suppressor plays a key role in suppression of tumorigenesis and in human carcinogenesis. It is frequently found inactivated in human cancers, mainly by point mutation. These point mutations are found in a wide variety of human cancers and a majority of them affect the DNA binding domain of the protein. The point mutations either alter native p53 conformation or abolish DNA contact. Additionally, cancer cells with p53 mutations are more resistant to chemo-radiation therapies.
# In order to find activators to reactivate this important protein, a cell-based screen for p53-dependent luciferase-reporter expression was developed. A p53-null H1299 lung cancer cell line was stably co-transfected with a temperature sensitive p53 mutant, p53-A138V, and a p53-responsive BP100-luciferase reporter. This cell model has previously been characterized in a gene chip profiling experiment for p53 activation. By lowering the culture temperature from 37 deg C (mutant p53 conformation) to 32 deg C (w.t. p53 conformation), a 30-60 fold increase in activation of luciferase activity is observed. At assay temperate, 37 deg C, basal reporter expression is very low and after the addition of detection reagent, a luminescent read-out is carried out. This is the hit validation assay, confirming the hits identified from the primary screen.
# NIH Chemical Genomics Center [NCGC]
# NIH Molecular Libraries Probe Production Centers Network [MLPCN]
# Assay Provider (PI): Yi Sung, University of Michigan at Ann Arbor
# 5ul of 1000 cells per well are dispensed in all wells except column 4, into white solid-bottom TC-treated Kalypsys plates. The cells are kept in Opti-MEM and supplemented with 10% FBS and dispensed using a Multidrop (Thermo). Then using the Kalypsys pin-tool, 23nl of compounds are pinned. The compounds are starting concentration at 10mM, with 1:5 dilution, 4 points, and the control compound nocodazole is pinned in column 1 at 25mM, 1:3 dilution, in duplicate, 25mM nocodazole is pinned in column 2. Please note, all concentrations are working concentrations. 5ul of 1pM purified luciferase enzyme is dispensed using the Kalypsys dispenser in column 4. Plates are incubated for 24 hrs at 37 deg C, 5% CO2, and 95% humidity. Then 4ul of the detection reagent Amplite (ABD Bioquest) is added using the Kalypsys dispenser. Plates are incubated for 10 min at ambient room temperature and are then read on the ViewLux (Perkin Elmer) using a clear filter for a luminescent read-out.
# Potency is read from the fitted curve at half-maximal effect.
SMILES,activation [%],Potency
Cc1ccc(S(=O)(=O)NCC(=O)N2CCc3ccccc3C2)cc1,-22.4,–
NC(=NCc1ccccc1)c1cccc([N+](=O)[O-])c1,23.4,–
COc1ccc(-c2coc3cc(O[C@@H]4O[C@H](CO)[C@@H](O)[C@H](O)[C@H]4O)ccc3c2=O)cc1,–,2.91 µM (active)
CC1CCN(C2=C(NS(=O)(=O)c3ccc(Br)cc3)C(=O)c3ccccc3C2=O)CC1,35.9,–
Cn1c(CCN2CCCCC2)nc2cc(NC(=O)Nc3ccccc3)ccc21,10.4,–
Cc1ccc(Nc2nc(N)nc(CSc3nccn3C)n2)cc1,–,2.31 µM (active)
COc1cc(C(=O)NCC(=O)Nc2c(C)cccc2C)ccc1OCc1ccccc1,-7.81,–
O=C(Nc1ccc(-c2nc3cc(Cl)ccc3c(=O)o2)cc1)c1ccco1,-4.69,–
Cc1ccc(C(=O)NCC(=O)N2CCCCCC2)cc1,26,–
COCCn1c(SCC(=O)Nc2ccc(N3CCOCC3)cc2)nc2ccccc21,7.81,–
C/C(=N\NC(=O)c1ccccc1)c1ccc(NC(=O)c2cccs2)cc1,-2.6,–
CNC(=S)N/N=C/c1cc(Br)cc(Br)c1O,-9.38,–
O=C(Nc1nc2ccccc2s1)c1ccc2c(c1)OCO2,–,0.206 µM (active)
Cc1ccccc1S(=O)(=O)Nc1nc2ccccc2nc1N1CCc2ccccc2C1,29.7,–
CN(C)c1ccc(/C=N/Nc2nncc3ccccc23)cc1,–,0.366 µM (active)
CC(C)c1ccc(C(O)c2nc3ccccc3n2C)cc1 (stereo not given),19.8,–
Oc1[nH]c2ccccc2c1C=Nc1ccc2c(c1)OCCO2,–,0.326 µM (active)
C(=N\Nc1nc2ccccc2s1)/c1ccc2c(c1)OCO2,–,2.59 µM (active)
CCCCC(=O)NC(c1ccc(Cl)cc1Cl)c1ccc2cccnc2c1O (stereo not given),–,20.6 µM (active)
COc1ccccc1Oc1c(C)oc2c(CN(C)C)c(O)ccc2c1=O,-21.9,–

SMILES,activation [%],Potency
CCOc1ccc(N2C(=O)c3ccccc3NC2(C)CC)cc1 (stereo not given),–,9.2 µM (active)
CC(C)CNC(=S)Nc1ccc(Oc2ccccc2)cc1,-1.04,–
O=C(NCc1ccco1)c1noc2c1CCCC2,56.8,–
C/C(=N\NS(=O)(=O)c1ccc(Cl)cc1)c1ccc(NC(=O)c2ccco2)cc1,24.5,–
CC(C)CC(NC(=O)C1CCC(=O)N1)C(=O)NC(CC(C)C)C(=O)N1CCCC1C(N)=O (stereo not given),-19.8,–
Cc1cc(C)cc(NC(=O)CSc2nnc(-c3ccccc3C)o2)c1,35.9,–
CCOC(=O)CC(=O)Nc1ccc(C(=O)OCC)cc1,33.3,–
CCCCCCC[C@@H](C/C=C/CCC(=O)N(C)C/C(=C/Cl)C/C(=C\C(=O)N1CC(OC)=CC1=O)OC)OC,–,5.8 µM (active)
Cc1ccccc1C(=O)Nc1ccc(Br)cn1,–,3.66 µM (active)
C=CCNC(=S)N/N=C(\C)c1ccccn1,–,6.51 µM (active)
O=C(CCC1CCCC1)Nc1ccc(Br)cn1,–,11.6 µM (active)
N#CC(Cc1ccccc1)(Cc1ccccc1)C(=O)NN,-87.5,–
Oc1c(CN2CCOCC2)cc(COCc2ccccc2)c2cccnc12,28.6,–
Cc1cccc(C)c1Nc1c(-c2ccccn2)nc2ccccn12,14.1,–
Cc1ccc(-n2c(C)cc(C(=O)CSc3nnc4ccccn34)c2C)cc1,–,6.51 µM (active)
Cc1cccc(-n2c(O)c(C=Nc3ccccc3N)c(=O)[nH]c2=O)c1,39.1,–
COc1ccc(C(C#N)N2N=C(c3ccccc3)CC2c2ccccc2)cc1OC (stereo not given),-1.56,–
CC(C)N1C(=O)CN(C2CCCCCC2)C(=O)C1c1ccccc1F (stereo not given),29.7,–
CN(NC1CC(=O)N(c2ccccc2)C1=O)c1ccccc1 (stereo not given),13.5,–
C/C(=N\NC(=S)NC(C)C)c1ccc(Cl)s1,14.1,–
